Tested on: CLZ3 (HCA2 human fibroblast dual HR-NHEJ reporter)
Assay: HR repair efficiency (tdTomato+ cells) relative to control (log10 fold); higher = more homologous recombination
Conditions: 5 µM; doxycycline 0.5 ug/mL
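Also: compound given one day before doxycycline, which switches on I-SceI endonuclease expression to create double-strand breaks within the integrated reporter.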

SMILES	HR repair efficiency (log10)
CC=C1[C@H](O[C@@H]2O[C@H](CO)[C@@H](O)[C@H](O)[C@H]2O)OC=C(C(=O)OC)[C@H]1CC(=O)OC[C@H]1O[C@@H](OCCc2ccc(O)cc2)[C@H](O)[C@@H](O)[C@@H]1O (stereo in doubt) [Specnuezhenide]	0.0832
O=c1c(-c2ccc(O)cc2)coc2c([C@@H]3O[C@H](CO)[C@@H](O)[C@H](O)[C@H]3O)c(O)ccc12 [Puerarin]	0.038
O=c1cc(-c2ccc(O)c(O)c2)oc2c([C@@H]3O[C@H](CO)[C@@H](O)[C@H](O)[C@H]3O)c(O)cc(O)c12 [Orientin]	0.0493
O=c1cc(-c2ccc(O)c(-c3c(O)cc(O)c4c(=O)cc(-c5ccc(O)cc5)oc34)c2)oc2cc(O)cc(O)c12 [Amentoflavone]	0.0831
C=C[C@@H]1CNC(=S)O1 [Epigoitrin]	0.212
O=c1c(O[C@@H]2O[C@H](CO)[C@H](O)[C@H](O)[C@H]2O)c(-c2ccc(O)c(O)c2)oc2cc(O)cc(O)c12 [Hyperoside]	-0.00424
CCCOC(=O)c1cc(O)c(O)c(O)c1 [Propyl gallate]	0.0457
CC(C)=CCC12Oc3cc(O)ccc3C1(O)Oc1cc(O)c([C@H]3C=C(C)C[C@@H](c4ccc(O)cc4O)[C@@H]3C(=O)c3ccc(O)cc3O)c(O)c1C2=O (stereo not given in full) [Sanggenon D]	-0.176
O=c1c(-c2ccc(O)cc2)coc2cc(O)cc(O)c12 [Genistein]	-0.179
O=c1cc(-c2ccc(O)cc2)oc2cc(O[C@@H]3O[C@H](CO)[C@@H](O)[C@H](O)[C@H]3O[C@@H]3OC[C@](O)(CO)[C@H]3O)cc(O)c12 [Apiin]	0.321
